Laboratory results published in publication PMC4336329 (PLoS ONE, 2015).
Among all 310,000 compounds or so, about 14,000 (4.5%) showed an effect of 50% or more. Effects have a minus sign here. The sample holds strong results, similar compounds and a random draw of the others, so the mix is not that of the screen.

biological target: human ether-à-go-go-related gene (hERG) potassium channel (human, UniProt Q12809); assay: primary screen, population patch clamp on CHO cells stably expressing hERG; higher = less effect of the substance
Sequence (Q12809 whole entry, looked up): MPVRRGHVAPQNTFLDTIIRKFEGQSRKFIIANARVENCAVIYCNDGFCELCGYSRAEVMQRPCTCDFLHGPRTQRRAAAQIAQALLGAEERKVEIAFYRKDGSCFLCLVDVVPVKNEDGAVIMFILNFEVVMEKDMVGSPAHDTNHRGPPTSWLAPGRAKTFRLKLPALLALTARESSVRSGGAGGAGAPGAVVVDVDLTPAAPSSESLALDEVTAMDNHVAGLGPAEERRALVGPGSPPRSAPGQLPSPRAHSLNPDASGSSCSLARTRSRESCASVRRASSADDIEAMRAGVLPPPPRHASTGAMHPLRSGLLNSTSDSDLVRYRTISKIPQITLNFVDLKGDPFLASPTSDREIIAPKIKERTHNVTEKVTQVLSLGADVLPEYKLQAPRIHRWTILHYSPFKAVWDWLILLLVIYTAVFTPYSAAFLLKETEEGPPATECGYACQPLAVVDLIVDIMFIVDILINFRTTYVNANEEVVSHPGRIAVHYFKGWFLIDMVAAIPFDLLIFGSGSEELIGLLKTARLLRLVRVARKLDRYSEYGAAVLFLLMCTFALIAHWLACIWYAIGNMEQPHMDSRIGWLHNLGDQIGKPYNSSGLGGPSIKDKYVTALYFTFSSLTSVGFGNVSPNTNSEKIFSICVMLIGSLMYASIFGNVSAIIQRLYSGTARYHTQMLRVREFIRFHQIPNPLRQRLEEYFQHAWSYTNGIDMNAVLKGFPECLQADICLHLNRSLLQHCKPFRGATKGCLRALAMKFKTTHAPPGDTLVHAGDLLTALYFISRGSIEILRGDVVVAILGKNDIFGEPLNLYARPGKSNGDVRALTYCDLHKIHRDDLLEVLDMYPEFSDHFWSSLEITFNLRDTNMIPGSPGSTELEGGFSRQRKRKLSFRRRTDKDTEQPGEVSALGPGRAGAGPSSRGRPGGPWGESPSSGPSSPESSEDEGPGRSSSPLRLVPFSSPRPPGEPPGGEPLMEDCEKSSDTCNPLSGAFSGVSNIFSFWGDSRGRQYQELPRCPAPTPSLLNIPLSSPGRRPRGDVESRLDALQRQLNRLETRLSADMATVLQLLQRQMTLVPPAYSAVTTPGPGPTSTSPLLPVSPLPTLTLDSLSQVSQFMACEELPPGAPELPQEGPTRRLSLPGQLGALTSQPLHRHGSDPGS
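Note: peak tail current of the secondary pulse compared with the same well before compound.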

Row | SMILES | hERG current change (%, negative = inhibition) at 10uM [%]
1 | COc1ccc(C(c2nnnn2C2CCCCC2)N2CCN(C)CC2)c(OC)c1 (stereo not drawn) | -4.87
2 | O=C(N/N=C/C=C/c1ccccc1)c1n[nH]c2c1CCC2 | 9.22
3 | Cc1ccc(C(C)(C)NC(=O)C2CCC(=O)N(CC3CCCCC3)C2)cc1 (stereo not drawn) | 3.82
4 | COc1cccc(C(C2C(=O)CC(C)(C)CC2=O)C2C(=O)CC(C)(C)CC2=O)c1 | 21.2
5 | Br.NS(=O)(=O)c1ccc(Nc2nc(-c3ccccc3)cs2)cc1 | -26
6 | O=C(Nc1cccc(-c2cccc(Cl)c2)c1)C1CCN(Cc2ccon2)CC1 | -52.7
7 | O=C(NCCc1csc(-c2cccnc2)n1)c1cccs1 | -5.91
8 | Cc1ccc(CNC(=O)Cn2cccc2C(=O)c2ccccc2)cc1 | 1.89
9 | Cc1ccccc1-c1nc(CN2CCC(C(=O)NC3CCN(Cc4ccccc4)CC3)CC2)c(C)o1 | -43
10 | Cc1cccc2c(C(=O)Nn3cnnc3)cc(-c3ccccc3Cl)nc12 | 25.8
11 | COc1ccc(CNC(=O)C[C@H]2C(=O)N(C3CCCCC3)C[C@@H]2Cc2ccccc2)cc1 | -5.71
12 | Cc1c(C(=O)NC2=NCCS2)oc2ccccc12 | -25.4
13 | Cc1csc(NC(=O)C(C)Oc2ccc(Cl)cc2C)n1 (stereo not drawn) | -21
14 | O=C(CCC(=O)N1CCN(c2ccc(F)cc2)CC1)c1ccc(Cl)cc1 | -55.8
15 | CCCc1ncc(CN2CCC(C(=O)Nc3cccc(-c4cscn4)c3)CC2)cn1 | -34.9
16 | C=CCn1c(SCC(=O)Nc2ccc(N3CCOCC3)cc2)nc2ccccc2c1=O | 3.75
17 | Cc1c(C#N)c2ncnc(N)c2n1-c1ccccc1 | 5.64
18 | CCCN(CCC)CCCNC(=O)c1cc2cc3ccc(Cl)cc3nc2o1 | -61
19 | O=C1NC(=S)S/C1=C/c1ccc(Oc2cnccn2)cc1 | 20
20 | O=C(O)c1ccccc1C(=O)Nn1cnnc1 | 10.6
21 | Cc1ccccc1-c1nc(CN2CCC(C(=O)N3CCN(c4ccccn4)CC3)CC2)c(C)o1 | -62
22 | O=C(CSc1nnnn1-c1ccccc1)NCC1(N2CCOCC2)CCCCC1 | -21.3

Row | SMILES | hERG current change (%, negative = inhibition) at 10uM [%]
23 | O=C(CCNS(=O)(=O)c1cccc2nsnc12)N1CCN(c2ccccn2)CC1 | -24
24 | CCOc1ccc(C(C)=O)cc1CSc1nnc(-c2ccncc2)n1CCOC | -0.498
25 | Cc1nonc1OC(C)CNCCNc1ccc([N+](=O)[O-])cc1.Cl (stereo not drawn) | -55.2
26 | c1ccc(-c2noc(-c3ccc4c(c3)OCO4)n2)cc1 | -3.33
27 | O=S(N1CCCCC1)C12CC3CC(CC(C3)C1)C2 (stereo not drawn) | -6.95
28 | CCOC(=O)CSCC(=O)N1N=C(c2cccs2)CC1c1ccc(F)cc1 (stereo not drawn) | -34.1
29 | CC(C)N(Cc1nccn1C)C(=O)c1cc(COc2ccc(-n3cncn3)cc2)on1 | -51.5
30 | Cc1cc(C)nc(-n2nc(C)cc2NC(=O)CN2CCc3ccccc3C2)n1 | -68.7
31 | CCN(CCNC(=O)C1CCN(S(=O)(=O)CC)CC1)c1ccccc1 | -16.9
32 | CCOc1ccc(Oc2ccc(C(F)(F)F)cc2NC(=O)C2=COCCO2)cc1 | 13.6
33 | CC(C)N(CCNCC(O)COc1ccc(C(C)(C)c2ccccc2)cc1)C(C)C.O=C(O)C(=O)O (stereo not drawn) | -79
34 | O=C(CCNC(=O)c1ccccc1Cl)NCCCSc1ccccc1 | -8.64
35 | CC1CCN(C2=NC(=O)/C(=C/c3cccc(O)c3)S2)CC1 | -18.5
36 | Cn1c(=O)c2c(nc(NCc3ccc4c(c3)OCO4)n2Cc2ccc(F)cc2)n(C)c1=O | -5.77
37 | NS(=O)(=O)c1ccc(CCNC(=O)CNCCc2ccccc2)cc1 | 16.2
38 | CN(CC(=O)N1CCN(c2cccc(Cl)c2)CC1)S(=O)(=O)c1cccs1 | -32.9
39 | COc1ccc2nc(C)cc(Nc3ccc(C)cc3)c2c1.Cl | -52.8
40 | CCN(C(=O)COC(=O)c1cn(-c2ccccc2)nc1-c1ccccc1)C1CCS(=O)(=O)C1 (stereo not drawn) | -75.9
41 | Cl.OC(COCCOc1ccc(Br)cc1)CN1CCCCC1 (stereo not drawn) | -37.1
42 | C=CCn1c(=O)c2c(nc3n2CC(C)CN3CCc2ccccc2)n(C)c1=O (stereo not drawn) | -72
43 | CCOC(=O)C1(CC2CCCCO2)CCN(Cc2nc(C(C)C)cs2)CC1 (stereo not drawn) | -5.24
44 | Cc1cc(C)n2nc(SC(C)C(=O)N3CCC4(CC3)OCCO4)nc2n1 (stereo not drawn) | -0.197

Row | SMILES | hERG current change (%, negative = inhibition) at 10uM [%]
45 | Cc1ccc(Cl)cc1S(=O)(=O)N1CCC(C(=O)NC2CCN(Cc3ccccc3)CC2)CC1 | -71.5
46 | CCCCC(=O)N1CCCC(c2nc3c(nnn3Cc3cc(C)ccc3C)c(=O)[nH]2)C1 (stereo not drawn) | -52.2
47 | S=c1[nH]nc(-c2ccc(Cl)cc2)n1/N=C/C=C/c1ccco1 | 15.3
48 | CCN(CC)CCCNC(=O)c1cn(CCOC)c(=O)c2c1c1ccccc1n2C | -0.445
49 | COc1ccc(CN2CCN(C(=O)c3ccco3)CC2)cc1OC.O=C(O)C(=O)O | 16.8
50 | O=C(CSc1nnc(-c2cccs2)n1-c1ccccc1)NCc1ccco1 | -73
51 | CCc1ccc2nc(NC(=O)Cn3cnc4ccccc4c3=O)sc2c1 | 9.75
52 | COc1ccc([N+](=O)[O-])cc1CSc1ccccn1 | 1.85
53 | C[C@H](NC(=O)[C@@H]1Cc2ccccc2CN1)C(=O)Nc1ccc2c(c1)OCCO2 | 3.18
54 | COc1ccc(C(CNC(=O)c2[nH]c(C)c(C(C)=O)c2C)N2CCOCC2)cc1 (stereo not drawn) | -4.61
55 | CCCCn1c(SCC(N)=O)nc2c(sc3ccccc32)c1=O | -12.4
56 | O=C(c1ccc(F)cc1)N1CCN(C2=NS(=O)(=O)c3ccccc32)CC1 | -15.8
57 | CC(O)CNC(=O)C1CCN(Cc2ccc(OCc3ccccc3)cc2)CC1.O=C(O)C(=O)O (stereo not drawn) | -33.2
58 | CCN(CC)CCNCc1ccc(Br)cc1OCC(=O)NCc1ccccc1.Cl | -67.2
59 | CCOC(=O)[C@H]1[C@H]2COc3ccc(Cl)cc3[C@@H]2N2C(=O)c3cc(Cl)ccc3NC(=O)[C@@]12C | 3.59
60 | CCn1cc(C(=O)O)c(=O)c2cnc(N3CCN(C(=S)Nc4ccc(F)cc4)CC3)nc21 | 13.3
61 | CN(CC(=O)Nc1ccc(Cl)cc1)S(=O)(=O)c1ccc2c(c1)n(C)c(=O)c(=O)n2C | 16.3
62 | COc1cccc(OC)c1OCCNCC1CSc2ccccc2O1.Cl (stereo not drawn) | -53.6
63 | COc1ccc(CN(Cc2cc3ccc(C)cc3[nH]c2=O)Cc2nnnn2C2CCCC2)cc1 | -21.4
64 | Cc1csc(NC(=O)c2cc3c(s2)-c2ccccc2OC3)n1 | 3.36
65 | Cc1ccc(C(=O)CSc2nc3ccccc3c(=O)n2N)o1 | -1.95
66 | CC(C)(C)NS(=O)(=O)c1cc(C(=O)O)ccc1Cl | 4.6

Row | SMILES | hERG current change (%, negative = inhibition) at 10uM [%]
67 | Cc1cc(-c2ccc(C)c(S(=O)(=O)NCc3cccc(Br)c3)c2)on1 | -22.2
68 | CCN(CC)CCNCc1cc(Cl)c(OCC(=O)Nc2ccccc2)c(OC)c1.Cl | -62.5
69 | O=C(CNC(=O)c1cccc(F)c1)OCc1cc(=O)n2cc(Br)ccc2n1 | -9.66
70 | COc1ccc(-c2csc3ncnc(N4CCN(S(=O)(=O)c5cccc(F)c5)CC4)c23)cc1 | -3.5
71 | N#CCC(=O)NNC(=S)NC(=O)C(c1ccccc1)c1ccccc1 | 5.41
72 | CN(CCCNC(=O)COc1cc(=O)n(C)c2ccccc12)Cc1ccccc1 | -18.1
73 | CCCCOC1CC(c2ccc(OCc3ccc(OC)cc3)c(OC)c2)N(C)O1 (stereo not drawn) | 3.47
74 | COc1ccc(NC(=O)c2c(NC(=O)CCC(=O)O)sc(-c3ccccc3)c2C)cc1 | 5.27
75 | NC(=O)CSc1oc(-c2cccs2)nc1S(=O)(=O)c1ccccc1 | -15.5
76 | CCOC(=O)c1ccc(-c2c(-c3ccccc3OC)sc3cc4c(cc23)OCO4)cc1F | 12.5
77 | Cc1ccc(NC(=O)CNC(=O)c2ccco2)cc1Cl | 17
78 | CS(=O)(=O)c1ccc(N2CCOCC2)c(S(C)(=O)=O)c1 | -5.39
79 | O=C(O)CCc1nc2ccccc2c(=O)[nH]1 | 38.7
80 | COc1ccc(OC)c(NC(=O)CCN2CCN(c3ccccc3OC)CC2)c1 | 2.82
81 | CCN1CCN(Cc2ccc(OC(F)(F)F)cc2)CC1 | -26.6
82 | Cl.c1ccc(Nc2c3c(nc4ccccc24)CCC3)cc1 | -76.2
83 | COc1ccc(CCC(C)N(C)Cc2ccccc2)cc1 (stereo not drawn) | -34.8
84 | O=C(CCCN1C(=O)/C(=C\c2ccccc2)SC1=S)Nc1ccc(O)cc1C(=O)O | 18.1
85 | C[C@@H]1CC[C@H]2C(=O)N3[C@@H](CC[C@@H](C)[C@@H]3c3ccc(Br)cc3)C(=O)N2[C@H]1c1ccc(Br)cc1 | 5.03
86 | O=C(c1ccc(-n2cncn2)c([N+](=O)[O-])c1)N1CCN(S(=O)(=O)c2ccccc2F)CC1 | -45.1
87 | Cc1ccc(NC(=O)N2CCCC2C(=O)Nc2ccc(-n3cnnn3)c(C)c2)cc1 (stereo not drawn) | -18.7
